Compound activity deposited in PubChem BioAssay by National Center for Advancing Translational Sciences (NCATS).
A selection: hits, their analogues and other compounds. The true share with any hit is near 7.5%.
Vaccinia Venus: inhibitors of vaccinia virus (Venus reporter); Potency, µM (series often up to 36.5 µM), inactives show top-dose activity change, negative = inhibition, usual class: inhibitors; 0.46% of 330,000 active; Vaccinia virus Venus reporter expression, fluorescence; calls by dose curve; tested in A549 cells; also: potency is read from the fitted curve at half-maximal effect; nearly all actives have a fitted effect of over 30% in size
HCV inhibitor: blocks hepatitis C virus | Huh7.5.1 HCVcc-Cre infection, luciferase reporter, 44 h | Potency, µM (titrated, usually from 41.8 µM), inactives show at the top dose activity change, negative = inhibition, actives largely listed as inhibitors | 3.4% of 340,000 active | AID 651820; also: potency is read from the fitted curve at half-maximal effect
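Compounds are dispensed onto cells plated 4 h earlier at 1,000 per well, with HCVcc-Cre virus (about 0.5 moi) added next. Following 44 h of culture, luminescent signal is measured for 15 sec after 15 min with substrate at room temperature.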
Giardia FBPA inh: Giardia lamblia aldolase inhibition; 0.71% of 290,000 active; AID 2451; Potency, µM (titrated, usually from 59.6 µM), for the others: at the top dose activity, negative = inhibition, hits mostly inhibitors; purified Giardia FBPA; also: potency is read from the fitted curve at half-maximal effect; nearly all actives have a fitted effect of over 55% in size
Target sequence (A8B2U2 whole entry, looked up): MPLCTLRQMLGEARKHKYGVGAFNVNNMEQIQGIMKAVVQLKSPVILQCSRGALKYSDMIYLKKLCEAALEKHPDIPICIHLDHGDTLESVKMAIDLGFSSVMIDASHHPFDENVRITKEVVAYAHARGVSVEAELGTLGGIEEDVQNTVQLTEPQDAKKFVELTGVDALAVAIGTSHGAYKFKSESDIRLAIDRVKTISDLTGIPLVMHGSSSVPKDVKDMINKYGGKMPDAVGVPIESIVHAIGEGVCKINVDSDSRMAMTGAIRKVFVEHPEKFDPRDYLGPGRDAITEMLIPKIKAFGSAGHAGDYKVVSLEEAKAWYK
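Giardia FBPA (40 nM reagent) was preincubated 10 min at RT with compound (up to 57.5 uM final), then substrate plus GAPDH/TPI/NAD/arsenate coupling system with diaphorase/resazurin was added; resorufin fluorescence (525/598 nm) was read after 20 min.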
VACV mCherry inh: inhibitors of vaccinia virus infection (mCherry reporter signal) | Potency, µM (highest dose often 36.5 µM), without a hit: top-dose activity change, negative = inhibition, actives largely listed as inhibitors | Vaccinia virus mCherry reporter infection, fluorescence | 0.63% of 310,000 active | AID 720579; calls by dose curve; tested in A549 cells; also: potency is read from the fitted curve at half-maximal effect; nearly all actives have a fitted effect of over 35% in size
HCMV antiviral: blocks human cytomegalovirus replication; 4.5% of 410,000 active; HFF cells, HCMV-luciferase reporter, 72 h; hits give low values; activity change, negative = inhibition, % at 57.5 µM; in the data active = activity change below about -60%; inconclusive = no clear call, values can overlap the other calls; inactive = above about -39%
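Steps: HFFs plated, 16 h 37C; compounds added; HCMV-luciferase added to MOI 1 PFU/cell; 72 h 37C; OneGlo reagent, 5 min room temperature; luminescence read, normalized to controls.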
FMDV antiviral: blocks foot and mouth disease virus; FMDV antiviral cell-based qHTS; Potency, µM (top dose mostly 57.9 µM), for inactives: top-dose activity change, negative = inhibition, most hits filed as inhibitors; 1.2% of 410,000 active; AID 1159524; calls by dose curve; tested in HEK293T cells; also: read-out not given here; potency is read from the fitted curve at half-maximal effect; nearly all actives have a fitted effect of over 45% in size
The depositor's hits bear a star; i = inactive; u = inconclusive; x = no result shown; + = active, no number. Unless noted, calls follow the shape of the dose curve; as a rule, active = well fitted curve in the direction sought with a large enough effect; inconclusive = small, poorly fitted or top-dose-only effect, or another doubt; inactive = no such curve, though single readings can be large; an effect the other way counts as inactive or inconclusive. % is scaled to controls: 0 for no effect and ±100 for the full control effect.

SMILES	Vaccinia Venus	HCV inhibitor	Giardia FBPA inh	VACV mCherry inh	HCMV antiviral	FMDV antiviral
COc1ccc(Cl)cc1NC(=O)Cn1cc(S(=O)(=O)Cc2cccc(Cl)c2)c2ccccc21	-17%	x	x	-2%	u	27%
COc1ccc(-n2nnc3c(=O)n(CC(=O)NCC4CCCO4)cnc32)cc1 (centres undefined)	x	1%	-7%	x	-102*	-8%
CC(C)C[C@@H](CN=[N+]=[N-])N1CCN(C)CCC1=O	-7%	7%	-6%	i	-62*	-8%
O=C(c1ccc(S(=O)(=O)Nc2ccccc2F)cc1)N1CCN(c2ccccn2)CC1	-14%	4.5µM*	x	-3%	-26	u
CSc1ccc(NC(=O)Nc2cccn(Cc3ccccc3)c2=O)cc1	u	3.5µM*	-3%	-22%	-84*	u
NC(=O)COC(=O)c1ccc(-c2ccccc2)cc1	-4%	7%	5%	i	-62*	23%
COc1cccc(-c2ccc3ncnc(NC4CC4)c3c2)c1	x	x	0%	x	x	0%
COc1cc(NC(=S)N2CCN(CCO)CC2)c(OC)cc1Cl	-13%	12%	-3%	-5%	-13	-9%
O=[N+]([O-])c1ccc(Oc2cnc3ccccc3n2)cc1	9%	-17%	-1%	i	-63*	17%
CN1CCC(Oc2ccccc2Sc2ccc(C(F)(F)F)cc2)CC1	x	11µM*	-27%	x	u	-25%
CCCN(CC(=O)Nc1ccccc1OC)C(=O)CSc1ccc(Br)cc1C	x	10µM*	x	x	3	-22%
O=C(NNC(=O)c1ccccc1O)c1ccc(S(=O)(=O)Nc2ccccc2F)cc1	-16%	16µM*	x	u	-4	16%
Cc1nn(-c2ccccc2)c(C)c1NC(=O)COC(=O)c1cc([N+](=O)[O-])ccc1NCCO	-4%	22µM*	-2%	-10%	-21	-26%
COc1ccc(C(=O)/C=C/c2cn(CC(O)CN3CCc4ccccc43)c3ccccc23)cc1 (centres undefined)	2%	x	x	-9%	41	11%
COc1cccc(CN2CCCC(c3nc(-c4ccncc4)ncc3-c3ccccc3)C2)c1O (centres undefined)	-17%	x	x	-30%	x	-26%
Cc1c(C(=O)NCc2ccc3c(c2)OCO3)sc2nc(-c3ccccc3)cn12	-21%	-7%	-3%	-17%	-21	13%
Cc1cccc2c(=O)cc(CSc3ccccc3NC(=O)c3cccc(Cl)c3)[nH]c12	-11%	x	x	-9%	25	-15%
Cc1ccc(SCC(=O)OCC(=O)N(CC(C)C)c2c(N)n(Cc3ccccc3)c(=O)[nH]c2=O)c(C)c1	u	10µM*	x	u	-11	-23%
CCCc1c(C(=O)Nc2ccc(C(F)(F)F)cc2)cnn1-c1ccccc1	x	u	-3%	x	-16	u
COc1ccc(N2CCN(C(=O)c3oc4ccccc4c3NC(=O)CCc3cc(OC)no3)CC2)cc1	-14%	u	-6%	u	-9	25µM*
COc1ccc(C(CCNCc2ccc(OC(C)C)cc2)c2ccccc2OC)cc1 (centres undefined)	x	u	0%	x	-70*	u
Cc1cc(N2CCN(c3ccc(F)cc3)CC2)nc(-c2ccccc2)n1	-20%	10µM*	-1%	x	u	-24%
Cc1nn(C)cc1CN1CCOc2ccc(CN3CCC(Oc4cccnc4)CC3)cc2C1	-9%	x	x	-14%	x	-6%
COC(=O)c1ccc(NC(=O)CN2CCC(NC(=O)c3ccccc3F)CC2)cc1	-9%	x	x	i	-7	-12%
COc1ccccc1C1CN(CC(=O)N2CCC(N3CCOCC3)CC2)Cc2ccccc2O1 (centres undefined)	-3%	x	x	-3%	x	5%
CCC(=O)N1CCc2cc(Br)cc(S(=O)(=O)CCC(=O)NCCOC)c21	x	22%	1%	x	-84*	1%
COc1ccc(C(=O)Nc2ccccc2C(=O)N/N=C/c2ccncc2)cc1OC	-5%	0%	-1%	-8%	66	14µM*
Cc1ccc(C(=O)CSc2nnc(-c3ccco3)o2)o1	10µM*	0%	-20%	u	-16	64%
Cc1nc(-n2ncc(C#N)c2N)c2c3c(sc2n1)CCC3	x	u	-7%	x	-17	-8%
